Z-score and composite z-score data for twelve compounds are collected here from PubChem BioAssay.

Activity calls are given as the source filed them. Unless noted, how the calls were made is not given here.

The nature of assay [1]: HepG2 liver cancer cell viability effects, profiling panel, resazurin fluorescence, 24 h, PK04 Diversity Set (AID 1172). Further: test concentration not given here. Particulars: higher = more signal.
A short description of assay [2]: basal S. cerevisiae growth modulation, no modifier, primary screen, OD600, strain BY4716, 24 h, basal condition (AID 1173). The note with it: OD600, 24 h, higher = more signal, called active from +8 up or from −8 down.
The nature of assay [3]: MM1S myeloma cell viability, profiling panel, resazurin fluorescence, basal, 24 h, PK04 Diversity Set (AID 1174).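 Further: MM1S multiple myeloma cell line; test concentration not given here.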 Particulars: higher = more signal, called active from +8 up or from −8 down. For orientation: Resazurin is reduced to fluorescent resorufin, in cell work by metabolically active cells.
The target of assay [4] is Dihydroorotate dehydrogenase (quinone), mitochondrial (Plasmodium falciparum (isolate 3D7)) (UniProt Q08210). Nature of the assay: PfDHODH enzyme inhibitors, primary screen, biochemical, C-terminal His tag, absorbance 600 nm (AID 1175).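 Further: recombinant parasite enzyme with a five histidine tag at its C terminus; test concentration not given here.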 The note with it: DCIP absorbance 600 nm, higher = more signal, called active from +8 up or from −8 down.
Sequence of Dihydroorotate dehydrogenase (quinone), mitochondrial (Plasmodium falciparum (isolate 3D7)) (Q08210 whole entry, looked up): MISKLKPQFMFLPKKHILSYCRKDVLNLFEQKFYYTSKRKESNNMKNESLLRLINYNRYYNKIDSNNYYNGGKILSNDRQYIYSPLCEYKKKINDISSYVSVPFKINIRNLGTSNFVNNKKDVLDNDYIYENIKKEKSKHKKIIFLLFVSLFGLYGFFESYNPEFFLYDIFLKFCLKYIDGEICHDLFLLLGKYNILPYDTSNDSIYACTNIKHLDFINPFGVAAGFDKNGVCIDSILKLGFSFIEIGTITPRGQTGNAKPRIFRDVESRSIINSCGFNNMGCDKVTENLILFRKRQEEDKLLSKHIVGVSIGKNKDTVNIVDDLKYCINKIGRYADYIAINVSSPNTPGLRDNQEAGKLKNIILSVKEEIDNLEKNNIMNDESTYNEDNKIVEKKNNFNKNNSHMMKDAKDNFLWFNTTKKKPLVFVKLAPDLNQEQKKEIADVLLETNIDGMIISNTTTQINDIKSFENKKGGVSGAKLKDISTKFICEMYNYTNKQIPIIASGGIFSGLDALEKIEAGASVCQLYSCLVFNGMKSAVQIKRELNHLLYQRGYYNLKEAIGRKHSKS
A short description of assay [5]: P. aeruginosa biofilm formation inhibitors, primary screen, strain PAO1, LB-PBS medium, absorbance 600 nm (AID 1176). Further: test concentration not given here. Particulars: P. aeruginosa PAO1 growth/biofilm, A600, 12 h; higher = more signal.
The nature of assay [6]: S. cerevisiae RM11-1a growth modifiers, primary screen, strain RM11-1a, OD600, basal, 24 h (AID 1177).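 Further: cultures grown under basal conditions with no added stressor; test concentration not given here.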 Particulars: OD600, 24 h, higher = more signal, called active from +8 up or from −8 down.
Assay [7] in a line: E. coli acrAB mutant growth effects, primary screen, E. coli filamentation inducers, strain DRC39, OD650, 24 h (AID 1178).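 Further: growth measured as culture turbidity by optical density at 650 nm; test concentration not given here.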 Particulars: higher = more signal, called active from +8 up or from −8 down.
Assay [8] can be described thus: E. coli acrAB mutant growth effects, primary screen, E. coli filamentation inducers, strain DRC39, OD650, 48 h (AID 1179).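 Further: screen aims at cell division blockers that make cells filament.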 Particulars: E. coli DRC39 delta-acrAB growth, higher = more signal, called active from +8 up or from −8 down.
Assay [9] can be described thus: RPMI8226 myeloma cell viability, profiling panel, resazurin fluorescence, basal, 24 h, PK04 Diversity Set (AID 1180).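 Further: RPMI8826 multiple myeloma cell line at 5000 cells per well; test concentration not given here.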 The note with it: higher = more signal.
In assay [10] the target is E3 ubiquitin-protein ligase XIAP (Homo sapiens) (UniProt P98170). Description: XIAP binders, primary screen, biophysical, small-molecule microarray, fluorescence 635 nm (AID 1181).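 Further: score merges 667 nm emission and signal to noise over triplicate slides.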 Particulars: small-molecule microarray binding, higher = more signal.
Sequence of E3 ubiquitin-protein ligase XIAP (Homo sapiens) (P98170 whole entry, looked up): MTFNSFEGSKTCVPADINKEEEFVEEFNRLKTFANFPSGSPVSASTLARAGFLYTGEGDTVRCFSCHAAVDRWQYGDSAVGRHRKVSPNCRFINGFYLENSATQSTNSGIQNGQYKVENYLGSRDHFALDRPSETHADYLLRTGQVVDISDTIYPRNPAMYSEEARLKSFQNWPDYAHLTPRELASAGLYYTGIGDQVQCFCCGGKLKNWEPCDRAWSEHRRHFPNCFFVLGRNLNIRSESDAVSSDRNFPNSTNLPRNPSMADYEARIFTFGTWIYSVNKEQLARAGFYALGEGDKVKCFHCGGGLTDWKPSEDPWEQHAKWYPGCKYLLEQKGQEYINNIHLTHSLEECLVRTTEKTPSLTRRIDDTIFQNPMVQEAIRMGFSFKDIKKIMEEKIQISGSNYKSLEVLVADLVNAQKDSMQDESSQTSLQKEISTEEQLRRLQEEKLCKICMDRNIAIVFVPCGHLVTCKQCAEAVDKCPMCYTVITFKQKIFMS

With `CCN1C(=O)[C@H]2[C@H]3[C@H](O)[C@H](O)CC(=NOCc4ccccc4)[C@@H]3CC[C@H]2C1=O`, the z-score was -0.113 in [1]; -1.73 (inactive) in assay [2]; -2.61 (inactive) in assay [3]; 0.659 (inactive) in assay [5]; -2.27 (inactive) in [6]; -0.717 (inactive) in assay [7]. The z-score is -0.353 (inactive) in assay [8] and -1.89 in assay [9]. The composite z-score is -2.05 (inactive) in assay [4] and -0.0302 in assay [10].

For `COCCOC(=O)N1C(=O)[C@@]2(c3cc(C#Cc4ccc(OC)cc4)ccc31)[C@H](C(=O)N1CCN(c3ncccn3)CC1)[C@H]1C(=O)O[C@H](c3ccccc3)[C@H](c3ccccc3)N1[C@@H]2c1ccc(OCCO)cc1`, the z-score in [1] is 0.254; in assay [2], 1.89 (inactive); in assay [3], 0.468 (inactive); in assay [5], 3.21 (inactive); in assay [6] it was 3.06 (inactive); in [7] it was 0.178 (inactive). Besides, the figures for the z-score in assay [8] and in assay [9] were -0.0435 (inactive) and -0.0737, respectively. In addition, the composite z-score in assay [4] was -1.62 (inactive); in assay [10], -0.337.

On to `COC(=O)[C@H](C)NC(=O)CCC1CC(OC(=O)NCCc2ccc(F)cc2)CC2(CCCC(COC(=O)NCCc3ccc(Cl)cc3)O2)O1` (stereo not given in full), for which the z-score in assay [1] was 0.315; in assay [2], 0.592 (inactive); in [3], 0.349 (inactive); in [5], 0.45 (inactive); in [6], 0.825 (inactive); in [7] it was 0.718 (inactive). Further, the z-score was 0.942 (inactive) in assay [8] and 0.761 in assay [9]. Also, the composite z-score in assay [4] is -0.532 (inactive); in [10] it was -0.0918.

As to `C[C@@H]1CC[C@H]2C(=O)O[C@H](COc3ccc(C(C)(C)C)cc3)CN2[C@H]1c1ccc(Br)cc1`, the z-score is 0.182 in assay [1]; 0.789 (inactive) in assay [2]; 0.837 (inactive) in [3]; 0.18 (inactive) in assay [5]; 1.71 (inactive) in assay [6]; -0.474 (inactive) in assay [7]. Moreover, the z-score is -0.438 (inactive) in [8] and 1.12 in [9]. Further, the composite z-score in assay [4] is 0.702 (inactive); in assay [10], -0.0118.

On to `CCOC(=O)[C@H](CC(C)C)NC(=O)CCC1CC(OC(=O)NCCc2ccc(F)cc2)CC2(CCCC(COC(=O)NCc3ccccc3)O2)O1` (stereo not given in full), for which the z-score in [1] is -0.816; in assay [2] it was -0.849 (inactive); in assay [3], 0.409 (inactive); in assay [5] it was -0.613 (inactive); in assay [6] it was -0.0385 (inactive); in assay [7] it was -0.221 (inactive). The z-score is -0.565 (inactive) in assay [8] and 0.185 in assay [9]. In addition, the composite z-score was -2.24 (inactive) in [4] and -0.0333 in [10].

`O=C1CCCC2OC12C(O)CCc1ccccc1` (stereo not given): the z-score in assay [1] was -1.06; in assay [2], -0.372 (inactive); in [3], -0.397 (inactive); in assay [5] it was -0.127 (inactive); in assay [6] it was 0.142 (inactive); in [7] it was 0.637 (inactive). For the same compound, the z-score in assay [8] is 0.489 (inactive); in [9], 0.145. Moreover, the composite z-score in assay [4] is -0.103 (inactive); in assay [10] it was -0.0238.

Turning to `CN1C(=O)[C@@]2(CCC(=O)OC(C)(C)C)N=C(c3ccc(OCCCO)cc3)O[C@H]2c2ccccc21`, the z-score is 0.761 in [1]; -1.04 (inactive) in assay [2]; -1.82 (inactive) in [3]; 0.0279 (inactive) in assay [5]; -0.177 (inactive) in assay [6]; 1.2 (inactive) in assay [7]. The z-score in assay [8] is 0.767 (inactive); in assay [9], -1.99. Moreover, the composite z-score is -0.281 (inactive) in assay [4] and 0.169 in assay [10].

Turning to `O=C1[C@H]2[C@H]3[C@H](O)[C@H](O)CC(=NOC[C@@H](O)COCc4ccco4)[C@H]3CC[C@H]2C(=O)N1c1cccc(Oc2ccccc2)c1`, the z-score in assay [1] is 0.957; in [2], 0.22 (inactive); in assay [3], -0.654 (inactive); in [5], 0.741 (inactive); in assay [6], -0.183 (inactive); in assay [7], 0.916 (inactive). In addition, the results for the z-score in [8] and in assay [9] were 1.33 (inactive) and -0.192, respectively. The values for the composite z-score in assay [4] and in assay [10] were -0.365 (inactive) and -0.295, respectively.

For `Cc1ccc(S[C@]2(C(=O)O)CC(=O)N(Cc3ccccc3)[C@@H]2c2ccc(CO)cc2I)cc1`, the z-score in assay [1] was -0.201; in assay [2], -3.44 (inactive); in [3], -2.14 (inactive); in assay [5], 0.649 (inactive); in assay [6] it was -1.44 (inactive); in assay [7], -0.256 (inactive). For the same compound, the z-score in assay [8] was -0.246 (inactive); in assay [9], -1.26. In addition, the figures for the composite z-score in [4] and in assay [10] were -0.975 (inactive) and -0.287, respectively.

On to `COC(=O)c1c(CC[C@@H](CO)NC(=O)N[C@H](Cc2ccccc2)Cn2cc(-c3ccccc3N)nn2)oc(C(C)=O)c1C(=O)OC`, for which the z-score was -0.601 in assay [1]; -1.2 (inactive) in assay [2]; 0.505 (inactive) in assay [3]; -0.109 (inactive) in [5]; -0.053 (inactive) in assay [6]; 1.18 (inactive) in assay [7]. In addition, the z-score is 0.561 (inactive) in assay [8] and 0.336 in [9]. For the same compound, the composite z-score in assay [4] is -0.433 (inactive); in assay [10], -0.127.

Consider `CC(C)NC(=O)[C@@H]1c2ccccc2C(=O)N(CC23CC4CC(CC(C4)C2)C3)[C@H]1c1ccc(CO)cc1`, for which the z-score in assay [1] was 0.64; in [2], -1.23 (inactive); in assay [3], 0.955 (inactive); in [5], 0.553 (inactive); in [6], -1.52 (inactive); in [7] it was 0.765 (inactive). For the same compound, the z-score in [8] was 1.59 (inactive); in assay [9], 0.834. Further, the results for the composite z-score in assay [4] and in assay [10] were 0.61 (inactive) and -0.0172, respectively.

Turning to `C#CCCCON=C1C[C@@H](O)[C@@H](O)[C@@H]2[C@@H]3C(=O)N(c4cccc(Oc5ccccc5)c4)C(=O)[C@@H]3CC[C@@H]12`, the z-score in [1] was 0.32; in assay [2], -1.13 (inactive); in assay [3], 0.47 (inactive); in assay [5], -0.601 (inactive); in [6], -0.293 (inactive); in assay [7], -0.146 (inactive). Also, the values for the z-score in [8] and in [9] were -0.0303 (inactive) and 0.868, respectively. The composite z-score in assay [4] is 1 (inactive); in assay [10], 0.0153.
